PubChem BioAssay (Tox21)
Results filed as inconclusive are left out. The source made the active and inactive calls. Calls come from the whole dose curve; as a rule, active = well fitted curve in the direction sought with a large enough effect in the repeat runs; inconclusive = weak or mixed curves; inactive = no such curve, though single readings can be large; an effect the other way counts as inactive or inconclusive.

Key:
[1] = molecular target: Cytochrome P450 2C19 (Homo sapiens) (UniProt P33261); experiment: Cytochrome P450 Family 2 Subfamily C Member 19 (CYP2C19) small molecule antagonists: luciferase reporter qHTS assay (AID 1671197); settings: P450-Glo CYP2C19 enzyme, luciferin luminescence, 1 h; series mostly up to 52.9 µM; note: nearly all actives have a fitted effect of over 65% in size; note: potency is the fitted concentration of half-maximal effect
Cytochrome P450 2C19 (Homo sapiens), sequence (P33261 whole entry, looked up): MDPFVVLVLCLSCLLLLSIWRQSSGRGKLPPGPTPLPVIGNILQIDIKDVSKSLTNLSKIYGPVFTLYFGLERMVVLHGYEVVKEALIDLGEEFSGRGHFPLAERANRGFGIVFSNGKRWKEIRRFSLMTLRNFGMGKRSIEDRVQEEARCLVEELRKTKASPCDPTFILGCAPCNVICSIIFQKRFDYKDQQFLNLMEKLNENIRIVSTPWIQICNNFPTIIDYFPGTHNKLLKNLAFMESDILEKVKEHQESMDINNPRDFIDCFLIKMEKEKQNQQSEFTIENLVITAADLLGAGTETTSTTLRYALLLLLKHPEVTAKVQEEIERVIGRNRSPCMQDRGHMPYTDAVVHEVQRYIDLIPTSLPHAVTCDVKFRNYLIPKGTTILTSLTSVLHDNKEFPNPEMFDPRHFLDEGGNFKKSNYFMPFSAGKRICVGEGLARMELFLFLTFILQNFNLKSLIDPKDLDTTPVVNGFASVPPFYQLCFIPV
In short: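 First, compounds are pinned into enzyme-substrate mix and held 10 min at room temperature. Second, NADPH regeneration solution is added and plates incubate 1 h at 37C. Third, detection reagent is added and luminescence read after 20 min.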

[2] = molecular target: Cytochrome P450 2C9 (Homo sapiens) (UniProt P11712); experiment: Cytochrome P450 Family 2 Subfamily C Member 9 (CYP2C9) small molecule antagonists: luciferase reporter qHTS assay (AID 1671198); settings: P450-Glo CYP2C9 enzyme assay, luciferin luminescence; series mostly up to 115 µM; note: nearly all actives have a fitted effect of over 50% in size; note: potency is the fitted concentration of half-maximal effect
Cytochrome P450 2C9 (Homo sapiens), sequence (P11712 whole entry, looked up): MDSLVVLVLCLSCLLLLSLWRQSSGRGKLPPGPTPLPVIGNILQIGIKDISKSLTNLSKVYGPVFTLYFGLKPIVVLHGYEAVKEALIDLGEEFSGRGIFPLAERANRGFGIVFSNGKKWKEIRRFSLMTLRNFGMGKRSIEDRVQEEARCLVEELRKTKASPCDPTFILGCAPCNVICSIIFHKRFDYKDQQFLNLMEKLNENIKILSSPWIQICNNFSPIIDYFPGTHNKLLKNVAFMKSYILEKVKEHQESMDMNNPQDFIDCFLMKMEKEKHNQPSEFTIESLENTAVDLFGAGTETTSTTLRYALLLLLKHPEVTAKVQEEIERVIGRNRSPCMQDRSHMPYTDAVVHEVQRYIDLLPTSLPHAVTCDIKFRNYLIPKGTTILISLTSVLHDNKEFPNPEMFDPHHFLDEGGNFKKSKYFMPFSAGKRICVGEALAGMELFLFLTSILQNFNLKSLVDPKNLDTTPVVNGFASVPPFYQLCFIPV
In short: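 Enzyme-substrate mix preincubated with compound 10 min at room temperature; reaction started with NADPH regeneration solution, 1 h 37C. Luminescent luciferin product read after 20 min detection reagent.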

[3] = molecular target: Cytochrome P450 1A2 (Homo sapiens) (UniProt P05177); experiment: Cytochrome P450 Family 1 Subfamily A Member 2 (CYP1A2) small molecule antagonists: luciferase reporter qHTS assay (AID 1671199); settings: P450-Glo CYP1A2 enzyme, luciferin luminescence, 1 h; series mostly up to 53 µM; note: nearly all actives have a fitted effect of over 50% in size; note: potency is the fitted concentration of half-maximal effect
Cytochrome P450 1A2 (Homo sapiens), sequence (P05177 whole entry, looked up): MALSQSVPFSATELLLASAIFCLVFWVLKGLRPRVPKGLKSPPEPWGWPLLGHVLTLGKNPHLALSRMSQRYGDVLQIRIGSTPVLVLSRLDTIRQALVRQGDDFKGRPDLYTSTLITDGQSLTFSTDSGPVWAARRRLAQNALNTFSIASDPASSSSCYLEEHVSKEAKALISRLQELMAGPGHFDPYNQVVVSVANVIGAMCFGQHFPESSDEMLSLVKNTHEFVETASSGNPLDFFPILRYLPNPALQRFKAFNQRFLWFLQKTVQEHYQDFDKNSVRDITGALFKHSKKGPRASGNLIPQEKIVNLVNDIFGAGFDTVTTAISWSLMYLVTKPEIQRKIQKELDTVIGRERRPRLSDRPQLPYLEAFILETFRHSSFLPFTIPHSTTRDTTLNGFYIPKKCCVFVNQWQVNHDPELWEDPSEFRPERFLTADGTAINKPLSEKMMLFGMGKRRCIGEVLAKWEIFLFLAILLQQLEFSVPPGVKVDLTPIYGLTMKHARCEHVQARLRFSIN
In short: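 Quantitative high-throughput format using the P450-Glo CYP1A2 system. Reaction initiated by NADPH regeneration solution, 1 h at room temperature, then stopped with detection reagent; luminescence measured 20 min later.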

[4] = molecular target: Cytochrome P450 3A4 (Homo sapiens) (UniProt P08684); experiment: Cytochrome P450 Family 3 Subfamily A Member 4 (CYP3A4) small molecule antagonists: luciferase reporter qHTS assay (AID 1671201); settings: P450-Glo CYP3A4 enzyme, luciferin luminescence, 1 h; series mostly up to 115 µM; note: nearly all actives have a fitted effect of over 50% in size; note: potency is the fitted concentration of half-maximal effect
Cytochrome P450 3A4 (Homo sapiens), sequence (P08684 whole entry, looked up): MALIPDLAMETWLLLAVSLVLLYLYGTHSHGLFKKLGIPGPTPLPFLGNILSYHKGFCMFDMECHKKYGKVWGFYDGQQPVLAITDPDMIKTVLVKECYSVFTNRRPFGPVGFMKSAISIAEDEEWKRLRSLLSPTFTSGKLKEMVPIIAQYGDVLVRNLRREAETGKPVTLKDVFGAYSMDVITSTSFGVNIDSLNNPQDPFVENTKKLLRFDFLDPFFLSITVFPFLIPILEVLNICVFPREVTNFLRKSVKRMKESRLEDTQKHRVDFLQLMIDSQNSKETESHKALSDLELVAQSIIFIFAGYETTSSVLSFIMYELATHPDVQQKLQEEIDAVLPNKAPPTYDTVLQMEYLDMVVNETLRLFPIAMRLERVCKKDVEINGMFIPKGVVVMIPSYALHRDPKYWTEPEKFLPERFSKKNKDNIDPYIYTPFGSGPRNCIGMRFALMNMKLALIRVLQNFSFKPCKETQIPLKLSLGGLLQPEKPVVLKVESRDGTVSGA
In short: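 Inhibition of CYP3A4 is measured as loss of light: the enzyme converts a proluciferin substrate to luciferin, detected luminescently. Reaction ran 1 h at room temperature with NADPH regeneration after a 10 min compound preincubation.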

[5] = molecular target: Voltage-gated inwardly rectifying potassium channel KCNH2 (Homo sapiens) (UniProt Q12809); experiment: Human Ether-a-go-go-Related Gene (hERG) channel small molecule antagonists: fluorescence cell-based qHTS assay (AID 1671200); settings: hERG-U2OS cells, FluxOR thallium flux fluorescence; series mostly up to 76.8 µM;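 note: hERG-expressing U2OS cells given a thallium stimulus after FluxOR II dye loading; nearly all actives have a fitted effect of over 50% in size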
Voltage-gated inwardly rectifying potassium channel KCNH2 (Homo sapiens), sequence (Q12809 whole entry, looked up): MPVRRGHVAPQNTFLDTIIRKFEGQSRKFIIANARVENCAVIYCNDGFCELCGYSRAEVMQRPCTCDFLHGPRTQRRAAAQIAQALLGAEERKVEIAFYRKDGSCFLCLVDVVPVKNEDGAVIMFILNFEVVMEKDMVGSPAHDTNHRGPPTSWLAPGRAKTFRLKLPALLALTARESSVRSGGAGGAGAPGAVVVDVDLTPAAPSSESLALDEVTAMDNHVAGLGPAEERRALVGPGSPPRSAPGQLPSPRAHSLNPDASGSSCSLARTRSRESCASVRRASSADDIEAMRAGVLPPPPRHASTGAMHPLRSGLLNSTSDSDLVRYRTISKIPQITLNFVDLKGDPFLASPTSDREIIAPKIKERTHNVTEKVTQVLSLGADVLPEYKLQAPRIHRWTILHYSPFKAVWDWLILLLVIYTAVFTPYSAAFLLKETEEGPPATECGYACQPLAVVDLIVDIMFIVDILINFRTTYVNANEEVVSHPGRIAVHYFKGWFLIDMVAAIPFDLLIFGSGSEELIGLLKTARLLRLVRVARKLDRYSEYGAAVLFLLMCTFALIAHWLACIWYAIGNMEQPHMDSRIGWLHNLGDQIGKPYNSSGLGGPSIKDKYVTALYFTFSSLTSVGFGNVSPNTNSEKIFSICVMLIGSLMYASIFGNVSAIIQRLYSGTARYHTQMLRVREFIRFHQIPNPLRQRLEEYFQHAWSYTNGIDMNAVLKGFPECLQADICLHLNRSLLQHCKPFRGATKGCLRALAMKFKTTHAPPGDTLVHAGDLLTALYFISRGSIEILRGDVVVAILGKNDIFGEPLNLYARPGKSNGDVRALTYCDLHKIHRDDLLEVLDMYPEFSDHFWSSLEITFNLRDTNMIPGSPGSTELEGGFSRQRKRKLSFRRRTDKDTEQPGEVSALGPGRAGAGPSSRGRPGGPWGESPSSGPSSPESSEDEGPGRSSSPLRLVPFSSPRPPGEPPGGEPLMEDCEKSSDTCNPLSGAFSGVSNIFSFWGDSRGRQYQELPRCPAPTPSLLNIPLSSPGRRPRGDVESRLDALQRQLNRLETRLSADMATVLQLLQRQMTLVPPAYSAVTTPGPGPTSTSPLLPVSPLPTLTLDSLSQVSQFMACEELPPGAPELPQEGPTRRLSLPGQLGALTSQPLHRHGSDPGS
In short: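 Quantitative HTS in hERG-U2OS cells: thallium entry through the channel reports activity, read as continuous 480/540 nm fluorescence over 2 min after stimulus addition.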
% is set by controls: 0 for no effect and ±100 for the full control effect.

CC(=O)[O][Al][O]C(C)=O
inactive: Potency [1] | Potency [2] | Potency [3] | Potency [4]

O=C(OCCc1ccccc1)c1ccccc1
active: Potency [1] 12.6 µM | Potency [2] 31.7 µM | Potency [3] 20 µM
inactive: Potency [4]

CCOC(=O)NCCOc1ccc(Oc2ccccc2)cc1
inactive: Potency [4]
active: Potency [1] 6.33 µM | Potency [2] 20 µM | Potency [3] 11.2 µM

Cc1[nH]c(C)c(Cl)c(=O)c1Cl
inactive: Potency [1] | activity change, negative = inhibition [2] 23.2% [at 23.6 µM] | Potency [3] | activity change, negative = inhibition [4] 19.3% [at 23.6 µM]

CC1OC(=O)C(C)OC1=O (stereo not given)
inactive: Potency [1] | Potency [2] | Potency [3] | Potency [5] | Potency [4]

CC(C)(C)Cl
inactive: Potency [1] | Potency [2] | Potency [3] | Potency [4]

C/C=C(/C(=C/C)c1ccc(OC(C)=O)cc1)c1ccc(OC(C)=O)cc1
active: Potency [1] 17.4 µM | Potency [2] 7.76 µM
inactive: Potency [3] | Potency [4]

CCOC(=O)COC(=O)c1cc(Oc2ccc(C(F)(F)F)cc2Cl)ccc1[N+](=O)[O-]
active: Potency [1] 11.2 µM | Potency [2] 6.33 µM | Potency [3] 22.4 µM
inactive: Potency [4]

CN(C)CCN(Cc1ccsc1)c1ccccn1
inactive: Potency [1] | Potency [2] | Potency [3] | Potency [4]

NCCCN1CCOCC1
inactive: Potency [1] | Potency [2] | Potency [3] | Potency [5] | Potency [4]

CCCCC(CC)CN1C(=O)C2C3C=CC(C3)C2C1=O (stereo not given)
active: Potency [1] 3.56 µM | Potency [2] 7.96 µM | Potency [3] 17.8 µM | Potency [4] 1 µM

COc1ccc(C(=O)N2CCN(CC(=O)N3CCOCC3)CC2)cc1
inactive: Potency [1] | Potency [2] | Potency [3] | Potency [4]

CC1(c2ccccc2)OC(C(=O)O)=CC1=O (stereo not given)
inactive: Potency [1] | Potency [2] | Potency [3] | Potency [5] | Potency [4]

O=C1OC(CN2CCOCC2)CN1/N=C/c1ccc([N+](=O)[O-])o1 (stereo not given)
inactive: Potency [1] | Potency [2] | Potency [3] | Potency [4]

O=C1CCCCCCCCCCCC(=O)OCCO1
active: Potency [1] 71 µM | Potency [2] 63.3 µM | Potency [3] 39.9 µM | Potency [4] 35.6 µM

NC(=O)C(c1ccccc1)(c1ccccc1)[C@@H]1CCN(CCc2ccc3c(c2)CCO3)C1
inactive: Potency [1] | Potency [2] | Potency [3] | Potency [4]

O=C1c2ccccc2S(=O)(=O)N1CCCCN1CCN(c2ncccn2)CC1
inactive: Potency [1] | Potency [3] | Potency [4]
active: Potency [2] 15.5 µM

CCOC(=O)Cc1cccc2ccccc12
inactive: Potency [2] | Potency [4]
active: Potency [1] 20 µM | Potency [3] 15.9 µM

Cc1ccccc1S(=O)(=O)O
inactive: Potency [1] | Potency [2] | Potency [3] | Potency [5] | Potency [4]

CCN(CC)c1ccc2c(-c3ccccc3C(=O)O)c3ccc(=[N+](CC)CC)cc-3oc2c1
inactive: Potency [5]
active: Potency [1] 71 µM | Potency [2] 28.3 µM | Potency [3] 35.6 µM | Potency [4] 12.6 µM

C1CCCNCCC1
inactive: Potency [1] | Potency [2] | Potency [3] | Potency [5] | Potency [4]

COc1ccc(C(=O)Nc2nc3ccccc3c(NCc3ccccc3)c2C#N)cc1
active: Potency [1] 17.8 µM | Potency [2] 2 µM | Potency [3] 15.9 µM | Potency [4] 4.48 µM

NC(N)=NCCC[C@H](N)C(=O)O
inactive: activity change, negative = inhibition [1] 24.2% [at 10.5 µM] | activity change, negative = inhibition [2] 10.6% [at 10.5 µM] | activity change, negative = inhibition [3] 1.33% [at 10.5 µM] | activity change, negative = inhibition [4] 0.752% [at 10.5 µM]

CC(COCCO)OCCO (stereo not given)
inactive: Potency [1] | Potency [2] | Potency [3] | Potency [5] | Potency [4]

CC(C)(COC(=O)c1ccccc1)COC(=O)c1ccccc1
active: Potency [1] 20 µM | Potency [2] 6.33 µM | Potency [3] 39.9 µM
inactive: Potency [4]

CCOC(=O)C(F)(F)F
inactive: Potency [1] | Potency [2] | Potency [3] | Potency [5] | Potency [4]

O=C(NCCO[N+](=O)[O-])c1cccnc1
inactive: Potency [2] | Potency [3] | Potency [5]
